Laboratory results reported in PubChem BioAssay (NCI).
Compounds without any hit were thinned out: in the full panel of roughly 83,000, 20% have a hit.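 Each cell line was grown in a 96-well plate and treated with one concentration of compound for 48 hours. Values below 10 were considered active.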 Active and inactive are the calls of the source.

Test system: NCI-H322M lung
Assay: NCI-60 one-dose screen, 48 h (100 = growth as untreated, 0 = no growth, -100 = all killed)
Conditions: 10 µM unless noted

SMILES | growth
O=C1CCCCN1c1ccc(C2=NCCCN2)cc1 | 92.3% (inactive)
O=C(Oc1ccc2c(c1)sc1nc(-c3ccccc3)[nH]c(=O)c12)C(F)(F)F | 56.3% (inactive)
CCNC(=O)N1CCc2c(Br)c3c(c(OC)c2C1Cc1ccc(OC)cc1)OCO3 (centres undefined) | 52.9% (inactive)
Cc1ccccc1N1CCN(C(=S)c2ccccc2)CC1 | 102% (inactive)
CS(=O)(=O)Nc1cc(-c2ccc3ncnc(Nc4ccc(F)c(Cl)c4)c3c2)ccc1Cl | 24.7% (inactive)
Fc1cc2[nH]ncc2c2c3c(c(-c4cn[nH]c4C(F)(F)F)nc12)CCCC3 | -0.0231% (active)
COc1ccc(CNc2ccc3nc(NC(=O)CN4CCCCCC4)sc3c2)cc1 | 106% (inactive)
COc1c2c(cc3c1C(=O)N[C@@H]1[C@@H](O)[C@@H](O)[C@H](O)C[C@@H]31)OCCO2 | 93.5% (inactive)
CCN1C(=O)N(c2ccccc2)C2NC(=S)N(/N=C/C=C/c3ccccc3OC)C21 (centres undefined) | 41.8% (inactive)
CSc1nc2ccc(C)cc2cc1/C=C1/C=C(c2ccccc2)NC1=O | 65.8% (inactive)
CC1=Nc2cnc(Nc3ccc(N4CCCCC4)cc3)nc2Nc2ccccc21 | 75.7% (inactive)
Nc1c(C(=O)Nc2cccc3ncccc23)sc2nc3c(cc12)CN(Cc1ccccc1)CC3 | 83% (inactive)
COCCn1cc(-c2nc(-c3cn(CCOC)c4ncccc34)cs2)c2cc(F)ccc21 | 46.9% (inactive)
COC(=O)[C@]1(C)CCC[C@]2(C)[C@H]3C[C@@H]4[C@H]5[C@@H]6CC/C(=N\OCC/C(N)=N/O)[C@H]5[C@@]3(CC[C@H]21)CC4(C(C)C)O6 | 82.2% (inactive)
